According to PubChem BioAssay (NCATS):
Records with an inconclusive call do not appear. Active and inactive are the calls of the source. Calls follow the shape of the dose curve; as a rule, active = well fitted inhibition curve with a large enough effect; inconclusive = small, poorly fitted or top-dose-only effect; inactive = flat fitted curve, though single readings scatter.

How the values were obtained:
CRL-7250 = normal cell line; experiment: Cytotoxic Profiling of Annotated Libraries Using Quantitative High-Throughput Screening (AID 1296008); conditions: Five cell lines viability, CellTiter-Glo ATP luminescence, 48-72 h; max response: active compounds read low; as to max response: % is scaled to controls: 0 for no effect and ±100 for the full control effect
In short: (§1)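 Cells exposed to compounds for 48 or 72 hr at 37 degrees Celsius. Viability read as ATP-coupled luminescence with CellTiter-Glo after 10 min at room temperature.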

HEK293 = experiment: as above; conditions: Five cell lines viability, CellTiter-Glo ATP luminescence, 48-72 h; max response: active compounds read low
In short: as §1

HaCat [1] = experiment: as above; conditions: Five cell lines viability, CellTiter-Glo ATP luminescence, 48-72 h; max response: active compounds read low
In short: as §1

KB-3-1 = experiment: as above; conditions: Five cell lines viability, CellTiter-Glo ATP luminescence, 48-72 h; max response: active compounds read low
In short: as §1

NIH3T3 = experiment: as above; conditions: Five cell lines viability, CellTiter-Glo ATP luminescence, 48-72 h; max response: active compounds read low
In short: as §1

HACAT [2] = experiment: qHTS assay to identify novel small-molecules to repurpose for Merkel cell carcinoma treatment (AID 1296009); conditions: MCC and control cell lines, CellTiter-Glo viability, 72 h
In short: (§2)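 Dose-response viability screen; 72 hr exposure at 37 degree celsius; CellTiter-Glo added, 10 min room temperature, luminescence read; RLUs scaled between no-cell and DMSO wells.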

HEK293T = experiment: as above; conditions: MCC and control cell lines, CellTiter-Glo viability, 72 h; series mostly up to 44.8 µM
In short: as §2

[3] = at 44.8 µM (top of the series) unless noted
Also: nearly all actives have a fitted effect of over 60% in size.

CC(C)(O)c1ccc2c(c1)C(O)CC1C(C)(C(=O)O)CCCC21C (stereo not given)
inactive: max response (CRL-7250) -4.52% | outcome (HEK293) | outcome (HaCat [1]) | max response (KB-3-1) 3.03% | outcome (NIH3T3) | outcome (HACAT [2]; [3]) | Potency (HEK293T)

C=C1[C@@H]2CC[C@@]3(C)[C@H](c4ccoc4)OC(=O)C[C@]13O[C@H]1CC(=O)C(C)(C)[C@H](CC(=O)OC)[C@]12C
inactive: max response (CRL-7250) -0.448% | outcome (HEK293) | outcome (HaCat [1]) | max response (KB-3-1) -1.94% | outcome (NIH3T3) | outcome (HACAT [2]; [3]) inactive [at 17.4 µM] | Potency (HEK293T)

C[C@@H]1CC[C@]2(C(=O)O)CC[C@]3(C)C(=CCC4[C@]5(C)C(CC[C@]43C)C(C)(C)[C@@H](O)[C@H](O)[C@@H]5O)C2[C@]1(C)O (stereo not given in full)
inactive: max response (CRL-7250) -2.7% | outcome (HEK293) | outcome (HaCat [1]) | outcome (KB-3-1) | max response (NIH3T3) -3.49% | outcome (HACAT [2]; [3]) inactive [at 17.4 µM] | Potency (HEK293T)

CCOC(=O)c1ccc(N(C)c2csc(-c3ccccc3)n2)cc1
inactive: max response (CRL-7250) 4.84% | outcome (HEK293) | outcome (HaCat [1]) | max response (KB-3-1) 0.515% | outcome (NIH3T3) | outcome (HACAT [2]; [3]) | Potency (HEK293T)

CCOc1nc2cccc(C(=O)O)c2n1Cc1ccc(-c2ccccc2-c2noc(=O)[nH]2)cc1
inactive: max response (CRL-7250) 4.39% | outcome (HEK293) | outcome (HaCat [1]) | outcome (KB-3-1) | max response (NIH3T3) -8.35% | outcome (HACAT [2]; [3]) | Potency (HEK293T)

CCOC(=O)[C@H]1O[C@@H]1C(=O)N[C@@H](CC(C)C)C(=O)NCCC(C)C
inactive: outcome (CRL-7250) | outcome (HEK293) | outcome (HaCat [1]) | outcome (KB-3-1) | max response (NIH3T3) -2.92% | outcome (HACAT [2]; [3]) | Potency (HEK293T)

CC1(O)CCC2C(C(=O)O)=COC(OC3OC(CO)C(O)C(O)C3OC(=O)/C=C/c3ccc(O)cc3)C21 (stereo not given)
inactive: outcome (CRL-7250) | outcome (HEK293) | outcome (HaCat [1]) | max response (KB-3-1) 8.2% | outcome (NIH3T3) | outcome (HACAT [2]; [3]) inactive [at 17.4 µM] | Potency (HEK293T)

CO[C@@H]1COCC[C@@H]1N[C@@H]1CC[C@@](C(=O)N2CCc3ncc(C(F)(F)F)cc3C2)(C(C)C)C1
inactive: outcome (CRL-7250) | outcome (HEK293) | outcome (HaCat [1]) | outcome (KB-3-1) | max response (NIH3T3) -6.53% | outcome (HACAT [2]; at 17.4 µM (top of the series)) | outcome (HACAT [2]; at 44.8 µM (top of the series)) | Potency (HEK293T)

COC(=O)C[C@@H]1C(C(=O)O)=CO[C@@H](O[C@@H]2O[C@H](CO)[C@@H](O)[C@H](O)[C@H]2O)/C1=C\COC(=O)/C=C\c1ccccc1
inactive: max response (CRL-7250) -11.7% | outcome (HEK293) | outcome (HaCat [1]) | max response (KB-3-1) -0.0915% | max response (NIH3T3) -14.1% | outcome (HACAT [2]; [3]) inactive [at 17.4 µM] | Potency (HEK293T)

COc1cc(CCc2ccccc2)c(C(=O)O)c2c1CC(C(C)(C)O)O2 (stereo not given)
inactive: outcome (CRL-7250) | outcome (HEK293) | outcome (HaCat [1]) | outcome (KB-3-1) | outcome (NIH3T3) | outcome (HACAT [2]; [3]) | Potency (HEK293T)

CCc1c(CC(N)=O)c2cc(OCCCP(=O)(O)O)ccc2n1Cc1ccccc1
inactive: max response (CRL-7250) -8.49% | outcome (HEK293) | outcome (HaCat [1]) | outcome (KB-3-1) | max response (NIH3T3) -4.64% | outcome (HACAT [2]; [3]) | Potency (HEK293T)

COc1cc(C2Oc3c(OC)cc(/C=C/C(=O)OC[C@H]4O[C@@H](OC(C)(C)C(=O)O)[C@H](O)[C@@H](O)[C@@H]4O)cc3C2CO)ccc1O (stereo not given in full)
inactive: outcome (CRL-7250) | outcome (HEK293) | outcome (HaCat [1]) | max response (KB-3-1) 0.492% | max response (NIH3T3) 1.11% | outcome (HACAT [2]; [3]) inactive [at 17.4 µM] | Potency (HEK293T)

C=C[C@@]1(C)CC(=O)C2[C@](C)(O1)[C@@H](OC(C)=O)[C@@H](O)[C@H]1C(C)(C)CCC[C@]21C (stereo not given in full)
inactive: max response (CRL-7250) -2.88% | outcome (HEK293) | outcome (HaCat [1]) | max response (KB-3-1) 7.42% | outcome (NIH3T3) | outcome (HACAT [2]; [3]) inactive [at 9.27 µM] | outcome (HEK293T) inactive [at 9.27 µM]

CCNC(=O)CCC/C=C\C[C@@H]1[C@@H](/C=C/C(O)CCc2ccccc2)[C@@H](O)C[C@@H]1O (stereo not given in full)
inactive: outcome (CRL-7250) | outcome (HEK293) | outcome (HaCat [1]) | max response (KB-3-1) 9.15% | outcome (NIH3T3) | outcome (HACAT [2]; [3]) | Potency (HEK293T)

O=C(/C=C/c1ccc(O)cc1)OC[C@]12O[C@H]1[C@@H](O)[C@@H]1C=CO[C@@H](O[C@@H]3O[C@H](CO)[C@@H](O)[C@H](O)[C@H]3O)[C@@H]12
inactive: max response (CRL-7250) -7.12% | outcome (HEK293) | outcome (HaCat [1]) | max response (KB-3-1) 8.48% | outcome (NIH3T3) | outcome (HACAT [2]; [3]) inactive [at 17.4 µM] | Potency (HEK293T)

C[C@@H]1C/C=C/C=C\C=C\C=C\[C@H](O[C@@H]2O[C@H](C)[C@@H](O)[C@H](N)[C@@H]2O)C[C@@H]2O[C@](O)(C[C@@H](O)C[C@H]3O[C@@H]3/C=C/C(=O)O1)C[C@H](O)[C@H]2C(=O)O
inactive: max response (CRL-7250) 2.84% | outcome (HEK293) | outcome (HaCat [1]) | max response (KB-3-1) 3.12% | max response (NIH3T3) -11.8% | outcome (HACAT [2]; [3]) inactive [at 17.4 µM] | Potency (HEK293T)

COc1c2c(c(C)c3c1C(=O)OC3)OC1(C)CC(O)C3(O)C(C)(C)OC(=O)CCC3(C)C1C2 (stereo not given)
inactive: max response (CRL-7250) -8.09% | outcome (HEK293) | outcome (HaCat [1]) | max response (KB-3-1) 8.81% | outcome (NIH3T3) | outcome (HACAT [2]; [3]) inactive [at 17.4 µM] | Potency (HEK293T)
